Experimental data: PubChem BioAssay
Values joined by “and” are separate entries in the source; they are usually repeats but may differ in a detail not shown here. Identical values can stand only once. For part of these data: Potency and affinity values are given separately. Active and inactive are the calls of the source. Unless noted, no stated cut-off is given here; in the data, active means inhibition above about 80%; inactive means the rest.

How the values were obtained:
[1] = chitosan synthesis blockers in C. neoformans – flow cytometry, Cibacron Brilliant Red staining (AID 1347148; call rule not given here;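 further: compound exposure lasted three days at 37 degrees C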); details: Cryptococcus neoformans chitosan, stronger effect = lower value; at 10 µM unless noted
[2] = blockers of polyQ-driven CASP3 activation – cell-based (AID 1583); details: polyglutamine-induced caspase-3 activation, cell assay; stronger effect = higher value;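 tested at 10 µM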
[3] = yeast 75Q aggregation reduction – 75Q-TubU reporter (AID 1593); details: Yeast 75Q polyglutamine aggregation reporter
[4] = restoration of touch response, mutant HTT neurons – whole organism, C. elegans mechanosensory neurons, N-terminal huntingtin (AID 1599); details: C. elegans polyQ-huntingtin mechanosensory neurons, stronger effect = higher value
[5] = blockers of cytochrome c efflux from mitochondria – biochemical, purified mitochondria (AID 1603); details: stronger effect = lower value;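 further: mouse liver mitochondria challenged with calcium chloride; signal normalized to the plate average as 100%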
[6] = polyglutamine aggregate formation blockers (AID 1604); details: polyglutamine-induced protein aggregation inhibition assay; stronger effect = higher value; tested at 2.5 µM
[7] = glutamate transport activators, MN-1 cells, MN-1 cell line (AID 1612); details: MN-1 motor neuron cells, stronger effect = higher value;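 further: tested at 1 µM final; 0% = mean of DMSO vehicle wells on each plate; positive means more glutamate uptake than control and negative means less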
[8] = GFP-Q80 aggregate reduction, neuronal-like cells, cell-based, NGF-treated PC12, GFPQ80 (AID 1614); details: PC12 NGF-treated GFP-polyQ80 inclusion reduction;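 further: lower means fewer inclusions and 0 means no inclusions at all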
[9] = 75Q-TubH aggregate inhibition, S. cerevisiae, yeast (AID 1616); details: S. cerevisiae 75Q-TubH polyglutamine aggregation suppression; stronger effect = higher value
[10] = growth inhibition, single agent or in combination, cell-based, chromothripsis tumors, cisplatin or BGB combos (AID 1671449); details: LFS_MB_P medulloblastoma cells;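 further: cells exposed for 96 hours; 0% = vehicle DMSO and 100% = killing by high DMSO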
[11] = growth inhibition, single agent and combos, cell-based, chromothripsis tumors, cisplatin or BGB combos (AID 1671450); details: HDN33 neuroblastoma cells, stronger effect = higher value;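 further: cells exposed to compound for four days; 0% = vehicle DMSO and 100% = cell killing by high DMSO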
[12] = growth inhibition, single agents and combos, ICB984, cell-based, cisplatin or BGB combos, synergistic combos for chromothripsis tumors (AID 1671451; call rule not given here;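 further: cells exposed for 96 hours before readout; 0% = vehicle DMSO and 100% = killing by high DMSO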); details: ICB984 medulloblastoma cells, drug combinations, stronger effect = higher value
[13] = growth inhibition, single agents and combos, LFS_MB_1R, cell-based, cisplatin or BGB combos, synergistic combos for chromothripsis tumors (AID 1671452); details: LFS_MB_1R medulloblastoma cells, stronger effect = higher value;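 further: cells exposed for 96 hours before readout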
[14] = growth inhibition, single agents and combos, HTB85, cell-based, BGB or cisplatin IC20 combos, synergistic combos for chromothripsis tumors (AID 1671453); details: HTB85 osteosarcoma cells, drug combinations, stronger effect = higher value;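 further: cells exposed for 96 hours before readout; 0% = vehicle DMSO and 100% = high DMSO killing control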
[15] = growth inhibition, single agents and combos, CRL2098, cell-based, BGB or cisplatin IC20 combos, synergistic combos for chromothripsis tumors (AID 1671454); details: CRL2098 osteosarcoma cells, drug combinations, stronger effect = higher value;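 further: cells exposed for 96 h before readout; 0% = vehicle DMSO and 100% = killing by high DMSO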
[16] = growth inhibition, single agents and combos, HD-MB03, cell-based, BGB or cisplatin IC20 combos, synergistic combos for chromothripsis tumors (AID 1671455; in the data active means inhibition above about 83%;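 further: 0% = vehicle DMSO and 100% = high DMSO as cytotoxic control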); details: HD-MB03 medulloblastoma cells, stronger effect = higher value
[17] = growth inhibition, MDA-MB-436, cell-based, BGB or cisplatin combos, synergistic combos for chromothripsis tumors (AID 1671458; call rule not given here;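 further: cells exposed for 96 hours; 0% = vehicle DMSO and 100% = killing by high DMSO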); details: MDA-MB-436 breast carcinoma growth inhibition, drug combinations, stronger effect = higher value
[18] = BT084 cell growth, single and combined drugs, ICGC_MB145, cisplatin and BGB IC40 combos (AID 1671461); details: BT084 medulloblastoma cells, drug combinations, stronger effect = higher value;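 further: cells exposed to drugs for 96 hours; 0% = vehicle DMSO and 100% = high DMSO full killing control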
[19] = RCMB18 cell growth, single agent and combined, cisplatin and BGB IC40 combos (AID 1671462); details: RCMB18 medulloblastoma cells, stronger effect = higher value;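 further: cells exposed to compound for four days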
[20] = CRL1545 cell growth, single agent and combined, cisplatin and BGB IC20 combos (AID 1671464); details: CRL1545 osteosarcoma cells, stronger effect = higher value;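 further: cells exposed to compound for 96 hours before readout; 0% = vehicle DMSO and 100% = high DMSO killing control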
[21] = measured here: combination with BGB IC40, at 0.05 µM
[22] = measured here: with BGB IC20 combination, at 0.5 µM
[23] = measured here: with cisplatin IC20 combination, at 0.5 µM
[24] = measured here: combination with cisplatin, at 0.5 µM

Cc1c(C(=O)NN2CCCCC2)nn(-c2ccc(Cl)cc2Cl)c1-c1ccc(I)cc1
fold fluorescence [1]: 6.03 (inactive)

CC(C)(S)C(N)C(=O)O (centres undefined)
inhibition [2]: 22.3% | score [3]: 1.79 | rescue above control [4]: -1.67 | cytochrome c release ratio [5]: 0.98 | inhibition of aggregation [6]: 94.4% | glutamate uptake change [7]: -17.3% | inclusion score [8]: 2 | aggregation suppression score [9]: 1.65

CC(C)C[C@H](NC(=O)[C@@H](O)[C@H](N)Cc1ccccc1)C(=O)O
fold fluorescence [1]: 3.88 [at 162.1 µM] (inactive)

Cc1cccc(CCN2CCC(C(=O)c3ccc(NS(C)(=O)=O)cc3)CC2)n1
fold fluorescence [1]: 4.01 [at 124.5 µM] (inactive)

O=c1[nH]c(=O)n(C2CCCO2)cc1F (centres undefined)
inhibition ([10]; at 0.5 µM, stronger effect = higher value): -23.3% (inactive) and -7.12% (inactive) | inhibition ([10]; measured here: combination with BGB IC20, at 0.005 µM): 1.7% and -19.8% | inhibition ([10]; measured here: combination with BGB IC40, at 0.005 µM): 22.1% and -46.3% | inhibition [10, 21]: 39.2% and -46.2% | inhibition ([10]; measured here: combination with cisplatin, at 0.5 µM, stronger effect = higher value): -44.2% and 1.28% | inhibition ([10]; measured here: combination with cisplatin, at 5 µM, stronger effect = higher value): -1.4% and -18.1% | inhibition ([11]; BGB combo, at 5 µM): 12.1% and -46.5% | inhibition ([11]; at 0.5 µM): 9.66% (inactive) and -23% (inactive) | inhibition ([11]; cisplatin combo, at 5 µM): 10.3% and -19.4% | inhibition [11, 22]: 23.6% and -35.7% | inhibition [11, 23]: 2.46% and -11.5% | inhibition ([11]; single agent, at 5 µM): -7.16% and -34.9% | inhibition ([12]; BGB IC20 combo, at 0.005 µM): -7.2% and -19% | inhibition ([12]; BGB IC40 combo, at 0.005 µM): -14.4% and -20.1% | inhibition ([12]; BGB IC40 combo, at 0.05 µM): 3.65% and -15.9% | inhibition ([12]; at 0.5 µM): -2.47% (inactive) and -35.6% (inactive) | inhibition ([12]; cisplatin combo, at 0.05 µM): -0.171% and -21.9% | inhibition ([12]; cisplatin combo, at 0.5 µM): -9.38% and -50% | inhibition ([12]; cisplatin combo, at 5 µM): -27.4% and -5.1% | inhibition ([12]; measured here: 5 uM single agent, at 5 µM): 1.9% and -33.4% | inhibition ([13]; at 0.5 µM): -5.43% (inactive) and -39.4% (inactive) | inhibition [13, 21]: 2.48% and -16.7% | inhibition [13, 24]: -8.32% and -55.8% | inhibition ([13]; measured here: combination with cisplatin, at 5 µM): -0.329% and -28.6% | inhibition ([14]; at 0.5 µM): 2.38% (inactive) and -13.2% (inactive) | inhibition ([14]; measured here: with BGB IC20, at 0.5 µM): -7.69% and 6.31% | inhibition ([14]; measured here: with BGB IC20, at 5 µM): -1.29% and -14.6% | inhibition ([14]; measured here: with cisplatin IC20, at 0.5 µM): -5.89% and -34.8% | inhibition ([14]; measured here: with cisplatin IC20, at 5 µM): 2.69% and -26.3% | inhibition ([14]; single agent, at 5 µM): 15.1% and -15% | inhibition ([15]; at 0.5 µM): 3.75% (inactive) and -63.9% (inactive) | inhibition ([15]; measured here: combination with BGB at IC20, at 0.5 µM): 7.31% and -58.1% | inhibition ([15]; measured here: combination with cisplatin at IC20, at 0.5 µM): 18.7% and -78.1% | inhibition ([16]; at 0.5 µM): 1.31% (inactive) and -8.99% (inactive) | inhibition ([16]; measured here: combo with BGB at IC20, at 0.5 µM): -4.63% and -10.8% | inhibition ([16]; measured here: combo with cisplatin at IC20, at 0.5 µM): 6.01% and -7.71% | inhibition ([17]; at 0.5 µM): -0.47% (inactive) and -23.2% (inactive) | inhibition ([17]; measured here: BGB combination, at 0.5 µM): -3.41% and -22.4% | inhibition ([17]; measured here: BGB combination, at 5 µM): -17.4% and -31.2% | inhibition ([17]; measured here: cisplatin combination, at 0.5 µM): 0.87% and -34.6% | inhibition ([17]; measured here: cisplatin combination, at 5 µM): -5.11% and -24.1% | inhibition ([18]; at 0.5 µM): 11.3% (inactive) and -10.3% (inactive) | inhibition ([18]; cisplatin combination, at 0.5 µM): -7.35% and -15% | inhibition ([18]; cisplatin combination, at 5 µM): -13.3% and -155% | inhibition ([18]; measured here: BGB IC40 combination 0.05 uM, at 0.05 µM): 5.6% and -35.5% | inhibition ([18]; single agent, at 5 µM): 10.4% and -13.1% | inhibition ([19]; at 0.5 µM): 1.7% (inactive) and -8.58% (inactive) | inhibition ([19]; cisplatin combo, at 5 µM): 12.7% and -18.4% | inhibition ([19]; measured here: BGB IC40 combination, at 0.05 µM): -6.79% and -15.3% | inhibition [19, 24]: 2.62% and -23% | inhibition ([19]; single agent, at 5 µM): -0.936% and -12.4% | inhibition ([20]; at 0.5 µM): -31.3% (inactive) and -16.2% (inactive) | inhibition [20, 22]: -54.2% and -32.2% | inhibition [20, 23]: -19.9% and -9.92% | inhibition ([20]; single agent, at 0.05 µM): 6.98% and -30.8% | inhibition ([20]; single agent, at 5 µM): -17.9% and -2.7%

CC[C@H]1OC(=O)[C@H](C)[C@@H](O[C@H]2C[C@@](C)(OC)[C@@H](O)[C@H](C)O2)[C@H](C)[C@@H](O[C@@H]2O[C@H](C)C[C@H](N(C)C)[C@H]2O)[C@](C)(O)C[C@@H](C)CN(C)[C@H](C)[C@@H](O)[C@]1(C)O
inhibition [2]: 6.36% | score [3]: 1.1 | rescue above control [4]: 0.7 | cytochrome c release ratio [5]: 1.04 | inhibition of aggregation [6]: 65.2% | glutamate uptake change [7]: 5.3% | inclusion score [8]: 3 | aggregation suppression score [9]: 0.581

CC(Cc1ccc(O)c(O)c1)(NN)C(=O)O (centres undefined)
inhibition [2]: 4.01% | score [3]: 1.18 | rescue above control [4]: -6.05 | cytochrome c release ratio [5]: 0.84 | inhibition of aggregation [6]: 15.6% | glutamate uptake change [7]: 6.68% | inclusion score [8]: 2 | aggregation suppression score [9]: 1.15

O=C1C(c2c(O)[nH]c3ccccc23)=Nc2ccccc21
fold fluorescence [1]: 3.17 [at 190.6 µM] (inactive)
